Laboratory results: PubChem BioAssay
Activity calls are given as the source filed them.

Key:
[1] = binders of probe aFSTL3 on microarray, primary screen, stem cell growth factor project, biochemical, small-molecule microarray, fluorescence 635/667 (AID 1064); conditions: higher = more signal;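 also: measures binding of the biotinylated anti-FSTL3 antibody to printed compounds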
[2] = binders from COS7 lysate, DM2A8 probe, primary screen, torsin A project, cell lysate, small-molecule microarray, fluorescence 635/667 (AID 1065); conditions: higher = more signal, COS7 lysate expressing mutant human TOR1A
[3] = binders of probe aFGF2 on microarray, primary screen, stem cell growth factor project, biochemical, small-molecule microarray, fluorescence 635/667 (AID 1067); conditions: higher = more signal;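 also: measures binding of biotinylated aFGF2 protein to printed compounds on slides; z-score merges feature fluorescence and signal-to-noise across triplicate slides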
[4] = binders of probe aFGF10 on microarray, primary screen, stem cell growth factor project, biochemical, small-molecule microarray, fluorescence 635/667 (AID 1071); conditions: higher = more signal;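 also: score merges 667 nm spot intensity and signal to noise from triplicate slides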
[5] = target: Neurogenic locus notch homolog protein 2 (Homo sapiens) (UniProt Q04721); experiment: Notch2 binders on small-molecule microarrays, primary screen, biochemical, small-molecule microarray, 635 nm fluorescence, stem cell growth factors (AID 1073); conditions: Notch2 binding, higher = more signal
[6] = target: Pro-neuregulin-1, membrane-bound isoform (Homo sapiens) (UniProt Q02297); experiment: NRG1 binders on small-molecule microarrays, primary screen, psychiatric disease protein project, biochemical, small-molecule microarray, fluorescence 635/667 (AID 1075); conditions: NRG1 binding, 635 nm fluorescence, higher = more signal;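 also: score combines 667 nm spot fluorescence with signal to noise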
[7] = tested on: Neuregulin-1 EGF-like domain; experiment: binders of neuregulin-1 EGF-like domain, primary screen, biochemical, small-molecule microarray, 635 nm fluorescence (AID 1081); conditions: small-molecule microarray binding, higher = more signal;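 also: binding of the protein to compounds printed on small-molecule microarray slides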
[8] = FRG1 promoter luciferase signal modulators, primary screen, FRG1 inhibition for FSHD, cell-based, C2C12 myotubes, firefly/Renilla luciferase, luminescence (AID 1084); conditions: higher = more signal, called active from +8 up or from −8 down
[9] = binders of probe aFST on microarray, primary screen, stem cell growth factor project, biochemical, small-molecule microarray, fluorescence 635/667 (AID 1086); conditions: higher = more signal;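 also: score merges 667 nm fluorescence with signal-to-noise of each printed compound spot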
[10] = binders of probe aHhip on microarray, primary screen, stem cell growth factor project, biochemical, small-molecule microarray, fluorescence 635/667 (AID 1087); conditions: higher = more signal;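 also: score merges spot fluorescence at 667nm with spot signal to noise ratio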

Chain of Neurogenic locus notch homolog protein 2 (Homo sapiens) (Q04721 whole entry, looked up, canonical isoform): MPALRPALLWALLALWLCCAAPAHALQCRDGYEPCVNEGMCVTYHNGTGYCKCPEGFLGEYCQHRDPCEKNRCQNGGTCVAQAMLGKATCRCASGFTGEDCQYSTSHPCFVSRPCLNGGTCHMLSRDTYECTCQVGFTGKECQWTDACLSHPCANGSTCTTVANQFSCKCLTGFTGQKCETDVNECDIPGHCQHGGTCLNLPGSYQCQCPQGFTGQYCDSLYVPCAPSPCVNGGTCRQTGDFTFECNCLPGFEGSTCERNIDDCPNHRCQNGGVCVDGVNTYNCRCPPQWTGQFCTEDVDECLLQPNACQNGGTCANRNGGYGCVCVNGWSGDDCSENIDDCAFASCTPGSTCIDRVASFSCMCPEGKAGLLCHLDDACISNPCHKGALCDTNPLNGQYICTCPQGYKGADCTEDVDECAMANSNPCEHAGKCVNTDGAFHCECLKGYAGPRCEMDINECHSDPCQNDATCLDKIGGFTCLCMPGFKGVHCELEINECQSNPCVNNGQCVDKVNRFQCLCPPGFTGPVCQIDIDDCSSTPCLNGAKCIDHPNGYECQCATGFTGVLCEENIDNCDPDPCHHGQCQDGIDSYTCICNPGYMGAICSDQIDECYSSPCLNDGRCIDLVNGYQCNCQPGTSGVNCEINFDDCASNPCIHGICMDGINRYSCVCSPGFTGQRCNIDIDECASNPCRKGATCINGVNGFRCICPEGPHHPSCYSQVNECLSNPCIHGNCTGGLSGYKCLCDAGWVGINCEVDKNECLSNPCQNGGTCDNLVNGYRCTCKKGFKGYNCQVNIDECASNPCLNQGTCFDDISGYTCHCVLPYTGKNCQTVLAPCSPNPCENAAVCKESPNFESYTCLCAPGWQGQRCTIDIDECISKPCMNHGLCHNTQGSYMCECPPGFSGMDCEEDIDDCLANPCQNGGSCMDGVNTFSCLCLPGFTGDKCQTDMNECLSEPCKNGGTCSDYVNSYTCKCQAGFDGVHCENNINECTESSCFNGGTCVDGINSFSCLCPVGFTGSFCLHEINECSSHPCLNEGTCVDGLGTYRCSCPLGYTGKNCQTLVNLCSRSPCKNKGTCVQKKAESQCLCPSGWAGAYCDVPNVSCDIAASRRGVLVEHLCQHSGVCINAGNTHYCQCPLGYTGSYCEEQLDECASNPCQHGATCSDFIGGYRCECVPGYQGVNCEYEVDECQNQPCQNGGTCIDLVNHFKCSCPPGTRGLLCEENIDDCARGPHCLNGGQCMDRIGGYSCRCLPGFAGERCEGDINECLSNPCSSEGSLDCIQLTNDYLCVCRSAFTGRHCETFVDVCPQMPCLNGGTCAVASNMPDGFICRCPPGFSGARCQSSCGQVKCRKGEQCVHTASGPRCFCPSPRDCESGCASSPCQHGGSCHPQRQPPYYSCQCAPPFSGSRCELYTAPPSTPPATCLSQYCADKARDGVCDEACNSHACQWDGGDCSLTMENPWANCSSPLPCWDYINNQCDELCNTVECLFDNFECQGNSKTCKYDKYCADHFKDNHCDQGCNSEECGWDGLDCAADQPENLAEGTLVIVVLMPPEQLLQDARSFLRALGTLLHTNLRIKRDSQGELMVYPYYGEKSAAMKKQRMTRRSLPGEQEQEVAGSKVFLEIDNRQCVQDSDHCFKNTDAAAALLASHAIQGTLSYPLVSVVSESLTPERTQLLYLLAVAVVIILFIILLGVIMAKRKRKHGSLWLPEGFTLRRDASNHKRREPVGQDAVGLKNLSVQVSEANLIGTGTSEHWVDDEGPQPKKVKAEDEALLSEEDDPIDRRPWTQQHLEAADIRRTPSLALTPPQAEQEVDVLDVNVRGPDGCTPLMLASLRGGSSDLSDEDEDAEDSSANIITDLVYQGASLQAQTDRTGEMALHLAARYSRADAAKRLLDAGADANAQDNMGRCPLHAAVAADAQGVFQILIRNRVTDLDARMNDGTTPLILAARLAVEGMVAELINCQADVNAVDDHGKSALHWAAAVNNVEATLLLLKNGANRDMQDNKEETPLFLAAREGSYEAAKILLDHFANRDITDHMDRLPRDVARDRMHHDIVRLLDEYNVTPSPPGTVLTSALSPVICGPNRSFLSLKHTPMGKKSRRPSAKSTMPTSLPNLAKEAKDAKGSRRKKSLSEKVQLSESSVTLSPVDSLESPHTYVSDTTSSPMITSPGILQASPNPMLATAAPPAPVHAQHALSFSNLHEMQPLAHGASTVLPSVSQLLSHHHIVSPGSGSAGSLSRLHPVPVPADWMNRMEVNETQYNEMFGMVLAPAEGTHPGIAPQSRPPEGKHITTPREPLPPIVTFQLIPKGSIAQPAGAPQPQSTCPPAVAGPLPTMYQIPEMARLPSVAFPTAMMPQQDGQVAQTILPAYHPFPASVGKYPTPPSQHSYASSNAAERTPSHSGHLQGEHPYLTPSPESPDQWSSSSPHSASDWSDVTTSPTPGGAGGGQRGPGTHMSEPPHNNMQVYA
Chain of Pro-neuregulin-1, membrane-bound isoform (Homo sapiens) (Q02297 whole entry, looked up, the tested form may be a part, canonical isoform): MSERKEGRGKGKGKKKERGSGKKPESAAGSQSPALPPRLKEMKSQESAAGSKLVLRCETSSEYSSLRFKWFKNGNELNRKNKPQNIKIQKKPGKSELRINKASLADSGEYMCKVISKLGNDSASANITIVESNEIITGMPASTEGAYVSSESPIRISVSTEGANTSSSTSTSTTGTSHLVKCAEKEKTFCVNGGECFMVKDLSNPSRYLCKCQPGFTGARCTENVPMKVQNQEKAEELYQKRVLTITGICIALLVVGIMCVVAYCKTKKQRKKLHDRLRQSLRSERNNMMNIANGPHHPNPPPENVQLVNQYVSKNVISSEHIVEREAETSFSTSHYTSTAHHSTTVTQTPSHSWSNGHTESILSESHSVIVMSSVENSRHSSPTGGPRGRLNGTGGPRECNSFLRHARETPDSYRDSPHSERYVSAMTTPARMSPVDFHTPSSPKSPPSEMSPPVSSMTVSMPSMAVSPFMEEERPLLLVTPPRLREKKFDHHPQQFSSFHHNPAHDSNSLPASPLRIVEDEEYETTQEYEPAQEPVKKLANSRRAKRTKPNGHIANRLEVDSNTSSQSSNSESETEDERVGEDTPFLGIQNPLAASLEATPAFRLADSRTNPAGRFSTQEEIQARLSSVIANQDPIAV

| Structure (SMILES) | composite z-score [1] | composite z-score [2] | composite z-score [3] | composite z-score [4] | composite z-score [5] | composite z-score [6] | composite z-score [7] | z-score [8] | composite z-score [9] | composite z-score [10] |
| --- | --- | --- | --- | --- | --- | --- | --- | --- | --- | --- |
| CCOC(=O)[C@H](Cc1ccccc1)NC(=O)CCC1CC(OC(=O)NCCc2ccc(F)cc2)CC2(CCCC(COC(=O)NCCCN3CCCC3=O)O2)O1 (stereo not given in full) | -0.478 | 0.291 | -0.0628 | 0.328 | 1.16 | 0.533 | 0.394 | -1.9 (inactive) | 0.326 | -0.0994 |
| CC(CCN1CCCCc2nc(C)c(C)cc21)=NO[C@H](C)c1cn([C@H](CO)Cc2ccccc2)nn1 | -0.476 | 0.736 | -0.0894 | 0.205 | -0.248 | -0.0339 | 0.362 | 2.09 (inactive) | 0.627 | -0.0237 |
| CCOC(=O)CCN1C(=O)[C@H]2[C@H]3[C@H](O)[C@H](O)CC(=NOCc4ccccc4)[C@H]3CC[C@H]2C1=O | 1.08 | -0.164 | -0.121 | 0.11 | 0.206 | -0.188 | -0.368 | -0.0531 (inactive) | 0.494 | -0.236 |
| CCCNC(=O)OC[C@H]1O[C@H](CCON=C(C)C)C=C[C@@H]1Oc1ccc(OC)cc1 | 0.0684 | -0.152 | -0.0598 | 0.332 | -0.482 | 0.0871 | -0.327 | 0.534 (inactive) | 0.139 | -0.226 |
| C[C@@H](c1ccccc1)N1C(=O)[C@H]2[C@H]3[C@H](O)[C@H](O)CC(=O)[C@H]3CC[C@H]2C1=O | -0.483 | 0.107 | -0.0878 | 0.443 | 0.896 | 0.286 | 0.477 | -0.12 (inactive) | 0.0442 | -0.0994 |
| COC(=O)CC=C[C@@H](C)[C@@H](C=NOC[C@@H](O)[C@H]1O[C@@H]2OC(C)(C)O[C@@H]2[C@H]1O)NS(=O)(=O)c1ccc(C)cc1 | -0.383 | 0.746 | -0.171 | 0.347 | 0.463 | -0.0399 | -0.124 | 0.703 (inactive) | 0.155 | -0.641 |
| CCOC(=O)[C@H](CC(C)C)NC(=O)CCC1CC(OC(=O)NCc2cccc3ccccc23)CC2(CCCC(COC(=O)NCCOc3ccccc3)O2)O1 (stereo not given in full) | -0.646 | 0.374 | -0.016 | 0.273 | 1.2 | 0.647 | 1.01 | 1.67 (inactive) | 0.0697 | 0.224 |
| CC(C)=CCCC(C)=CCON=C1C[C@@H](O)[C@@H](O)[C@@H]2[C@@H]3C(=O)N(C4CCCCC4)C(=O)[C@@H]3CC[C@@H]12 | 1.18 | 0.76 | -0.132 | 0.332 | -0.0557 | -0.148 | 0.598 | 0.735 (inactive) | 0.0152 | -0.374 |
| CCOC(=O)[C@H](CC(C)C)NC(=O)CCC1CC(OC(=O)NCc2ccc3c(c2)OCO3)CC2(CCCC(COC(=O)NCC(c3ccccc3)c3ccccc3)O2)O1 (stereo not given in full) | -0.354 | -0.168 | -0.0692 | 0.229 | 0.129 | 0.49 | 1.17 | 2.69 (inactive) | 0.344 | -0.0994 |
| CC(C)CON=C1C[C@@H](O)[C@@H](O)[C@@H]2[C@@H]3C(=O)N(Cc4ccc5c(c4)OCO5)C(=O)[C@@H]3CC[C@H]12 | -0.504 | -0.111 | -0.149 | 0.715 | 0.392 | 1.01 | 1 | -0.261 (inactive) | 0.0313 | -0.0645 |
| CCOC(=O)[C@H](Cc1ccccc1)NC(=O)CCC1CC(OC(=O)NCc2cccc3ccccc23)CC2(CCCC(COC(=O)NCc3ccccc3)O2)O1 (stereo not given in full) | -0.356 | 0.0841 | -0.21 | 0.159 | 0.118 | 0.477 | 0.686 | 0.573 (inactive) | 0.0918 | -0.303 |
| C=CC[C@@H]1C=C[C@H](ON=C(C)CCN2CCc3nc(-c4ccccc4)c(-c4ccccc4)cc3C2)[C@@H](CO)O1 | -0.374 | 1.11 | -0.2 | 0.34 | 0.65 | 0.464 | 0.942 | 1.23 (inactive) | 0.197 | 0.0393 |
| C#CCCCON=C1[C@H]2CCn3c(=O)n(-c4ccccc4)c(=O)n3[C@H]2[C@H](O)[C@@H]2O[C@H]12 | -0.306 | 0.0575 | -0.24 | 0.201 | 0.47 | -0.0335 | 0.478 | -1.91 (inactive) | 0.212 | -0.134 |
| CC(C)(C)N1C(=O)[C@H]2[C@H]3[C@H](O)[C@H](O)CC(=NOCc4ccccc4)[C@H]3CC[C@H]2C1=O | 1.55 | 0.636 | -0.0006 | -0.0753 | -0.224 | -0.102 | -0.559 | 0.431 (inactive) | 0.687 | -0.119 |
| COc1cc(O)c(C(=O)C=Cc2ccc3c(c2)OCO3)c(OC)c1 | -0.132 | 0.0414 | 0.0198 | 0.2 | -0.877 | -0.288 | -0.927 | -0.984 (inactive) | -0.155 | 0.0238 |
| Cc1cc2c(c(=O)o1)[C@@H](O)[C@H]1O[C@H]1C2=O | -0.494 | 0.23 | -0.0103 | 0.336 | 0.378 | -0.167 | 0.239 | 0.446 (inactive) | 0.163 | 0.151 |
